aSyn 5UTR act: Activators working through SNCA 5'UTR binding (MLPCN); AID 1814; alpha-synuclein 5'UTR reporter, activators screen; 300,000 tested, 7.1% active; activity score, % (tested at 7.5 µM), hits read low; in the data active means activity score below about -60%
Starred values were filed as active, the others as inactive. A selection follows.

Screening CCC(C)n1ncn(-c2ccc(N3CCN(c4ccc(O)cc4)CC3)cc2)c1=O (configuration not stated) returned aSyn 5UTR act 73.
For CC1CCN(C(=O)Cn2cnc3c(cnn3C(C)(C)C)c2=O)CC1 the results were aSyn 5UTR act -85*.
`CC(=O)Nc1ccc2nc(-c3cccn3C)[nH]c2c1` gave aSyn 5UTR act -88*.
For CC1CCc2c(C(=O)Nc3ccccn3)csc2C1 (configuration not stated) the results were aSyn 5UTR act -116*.
Screening Cc1ccc2cc(CN(CC3CCCO3)C(=S)Nc3ccccc3)c(=O)[nH]c2c1C (configuration not stated) returned aSyn 5UTR act 72.
Screening CCC(Sc1nc2ccccc2c(=O)[nH]1)C(=O)Nc1ccc(C(C)=O)cc1 (configuration not stated) returned aSyn 5UTR act -79*.
For [O-][n+]1onc2c1CCc1nnccc1-2 the results were aSyn 5UTR act -86*.
COC(=O)c1ccc(/C=C(\C#N)c2ccccn2)cc1 was read as aSyn 5UTR act -132*.
For COc1cc(SC)ccc1C(=O)Nc1ccc(C)cc1 the results were aSyn 5UTR act -142*.
`C=CCn1c(=O)c2ccccc2n2c(Sc3nnnn3-c3ccccc3)nnc12` gave aSyn 5UTR act -74*.
For N#Cc1c(/N=C/c2cc(Br)cs2)sc2c1CCC2 the results were aSyn 5UTR act -190*.
For NS(=O)(=O)c1ccc(N/N=C/c2cn(-c3ccccc3)nc2-c2cccs2)cc1 the results were aSyn 5UTR act -92*.
`CC(=O)c1csc(Nc2ccccc2Cl)n1` gave aSyn 5UTR act -121*.
O=C(Oc1c(CN2CCOCC2)cc(Cl)c2cccnc12)c1ccccc1Cl was read as aSyn 5UTR act 105.
Screening O=[N+]([O-])c1cccnc1NCCc1ccccc1 returned aSyn 5UTR act -159*.
`CCOC(=O)c1sc(=NC(=O)c2ccc(F)cc2)n(C)c1C` gave aSyn 5UTR act -104*.
`CCCNC(=O)c1cc(-c2ccc(Br)cc2)on1` gave aSyn 5UTR act -85*.
For COC(=O)c1cc(-c2c(C)nn(-c3ccccc3)c2C)n[nH]1 the results were aSyn 5UTR act -87*.
Fc1ccc(-c2nc3c(Cl)cc(C(F)(F)F)cn3c2Cl)cc1 was read as aSyn 5UTR act -111*.
CCc1ccc(NC(=O)c2[nH]c(C)c(C(C)=O)c2C)cc1 was read as aSyn 5UTR act -223*.
For NC(=O)c1ccccc1Nc1nc2nc3ccccc3c(=O)n2cc1Br the results were aSyn 5UTR act -83*.
Screening CN(C)c1ccc(C(=O)/C=C/c2ccco2)cc1 returned aSyn 5UTR act -226*.
`CC(C)(C)c1ccc(/C=C/C(=O)N2CCOCC2)cc1` gave aSyn 5UTR act -147*.
O=C(CCc1ccccc1)Nc1cc2c(cc1Cl)OCCO2 was read as aSyn 5UTR act -135*.
Screening CSc1ccccc1OCc1cc(C(=O)NCc2cccc(C)n2)no1 returned aSyn 5UTR act -112*.
Screening CC(=O)c1cnc2c(-c3ccccc3)cnn2c1C returned aSyn 5UTR act -68*.
For CCCCOc1ccc(C(=O)N=c2sccn2C)cc1OC the results were aSyn 5UTR act -164*.
CC1CCCN(C(C(=O)NC2CCCCC2)c2cc3c(cc2[N+](=O)[O-])OCO3)C1 (configuration not stated) was read as aSyn 5UTR act -81*.
`CCCNC(=O)c1ccc2c(=O)c(O)c(-c3ccc(F)cc3)[nH]c2c1` gave aSyn 5UTR act 81.
For O=C(COC(=O)c1ccccc1NC(=O)c1ccco1)NCCC1=CCCCC1 the results were aSyn 5UTR act -92*.
CCOC(=O)c1cnc(Nc2nc3ccccc3o2)nc1C was read as aSyn 5UTR act 86.
Screening O=C(NCC1COc2ccccc2O1)c1ccc(Cl)cc1 (configuration not stated) returned aSyn 5UTR act -93*.
For COc1ccc(NC(=O)Nc2cccc(OC)c2)cc1 the results were aSyn 5UTR act -134*.
Screening CC(=O)Nc1ccc(SCC(=O)c2cc(C)n(C)c2C)cc1 returned aSyn 5UTR act -69*.
For O=C(CN1CCCCC1)Nc1scc2c1c(=O)oc1ccccc12 the results were aSyn 5UTR act -134*.
For O=C(CSc1ccccn1)Nc1ccc2c(c1)OCCO2 the results were aSyn 5UTR act -65*.
For Brc1ccc2oc(-c3ccn[nH]3)cc2c1 the results were aSyn 5UTR act -175*.
For N/C(=N\OC(=O)c1ccc2c(c1)OCO2)c1ccc([N+](=O)[O-])cc1 the results were aSyn 5UTR act -128*.
For Brc1ccccc1C1=Nn2c(nnc2-c2ccccc2)SC1 the results were aSyn 5UTR act 58.
For O=C(NC(=S)Nc1ccccc1Br)c1ccc2c(c1)OCO2 the results were aSyn 5UTR act -137*.
For CCOC(=O)C1(Cc2cccc(OC)c2)CCCN(C(=O)CCN2CCCO2)C1 (configuration not stated) the results were aSyn 5UTR act -112*.
Cc1ccc(NC(=O)C2CCCN(c3ncccn3)C2)c(C)c1 (configuration not stated) was read as aSyn 5UTR act -78*.

High-throughput results: PubChem, Broad Institute
